Results reported in ChEMBL document CHEMBL3433997, “St. Jude Leishmania screening dataset” (2016).

What follows are molecules tested against Glucose transporter (Leishmania mexicana) (UniProt O61059) (assay: ST_JUDE_LEISH: Cytotoxicity at 2uM final concentration against transgenic Leishmania Mexicana promastigotes LmGT2 that are glucose transport deficient and complemented with the L. Mexicana glucose transporter 2. Activity is measured by DNA content using SYBR green in vitro).
Format: functional

Structure (SMILES) | inhibition [%]
Cn1c2c(c3ccccc31)CN(CCC1(c3ccc(Cl)c(Cl)c3)CN(C(=O)c3ccccc3)CCO1)CC2 (centres undefined) | 2.38
COc1ccc(/N=[N+](\[O-])c2ccccc2/[N+]([O-])=N/c2ccc(OC)cc2)cc1 | 1.68
O=C(CC1NC(=O)c2ccccc21)Nc1ccc(-c2ccc(-c3nc4cc(C(F)(F)F)ccc4[nH]3)cc2)cc1 (centres undefined) | 5.45
O=C(Nc1cccc(-c2cccc(-c3nc4cc(C(F)(F)F)ccc4[nH]3)c2)c1)c1cccnc1 | -1.51
CCCCCCNc1cc(C)nc(NC(=N)Nc2cccc(C(F)(F)F)c2)n1 | 4.89
Nc1ncc(-c2ccc3nccc(-c4ccncc4)c3c2)cc1S(=O)(=O)N1CCOCC1 | 1.27
CC(C)(C)C/C=C\c1ccc(C(=O)NCC2CC2)cc1 | 3.76
CC1(C)CN(CCC2CCC(NC(=O)/C=C/c3ccccc3F)CC2)Cc2ccc(C#N)cc21 (centres undefined) | 1.48
Nc1nc(N)c2c(Cl)c(CNc3cccc(C(=O)O)c3)ccc2n1 | 3.26
N#Cc1cc(C(=O)c2cc(Br)ccc2O)cn(C2CCCCC2)c1=O | 3.8
CC(C)N1CCC(NC(=O)N2CCCN(c3ncnc4cc(-c5ccc(Cl)cc5)sc34)CC2)CC1 | -3.09
COc1cccc2sc(N3CCN(C(=O)c4ccc([N+](=O)[O-])o4)CC3)nc12 | 4.81
CC(C)c1ccc(OCC(O)CN(CCN2CCOCC2)C(=O)Nc2ccc(Br)cc2)cc1 (centres undefined) | 9.58
CC(=O)c1c(C)[nH]c(C(=O)Nc2ccc(-c3nc4ccc(C)cc4s3)cc2)c1C | 2.35
CC(C(=O)Nc1ccc(Br)cc1Br)N1CCN(C(=O)c2ccco2)CC1 (centres undefined) | 1.86
Nc1nc(N)c2c(Sc3ccc(F)cc3)cccc2n1 | 7.67
Cc1onc(-c2ccccc2)c1-c1nc(NCc2ccccc2Cl)no1 | 1.32
CCCCC(=O)Nc1ccc(Nc2nc(C)cc(N3CCCC3)n2)cc1 | 3.88
COc1cc(Cc2cnc(N)nc2N)c2ccsc2c1OC | 1.58
C=CCn1c(Sc2ccc(C#N)c([N+](=O)[O-])c2)nnc1-c1ccc(Cl)cc1 | 2.18
O=C1CCCN1CCCNCc1ccc(-c2cccc(-c3nc4ccccc4[nH]3)c2)cc1 | 4.94
O=C(Nc1ccc(Cn2ncc(N3CCCNCC3)c(Cl)c2=O)cc1)Nc1cc(Cl)cc(Cl)c1 | 0.75
CCOc1cc(OCC)c2ccccc2c1CNCCCCCCNCc1c(OCC)cc(OCC)c2ccccc12 | 56.7
CN(C)CCNCc1cccc(-c2cccc(-c3nc4ccccc4[nH]3)c2)c1 | 1.85
